This assay is described as follows: caspase-8 TRAIL sensitization, hit retest, confirmation, cell-based, NB7+caspase-8, with/without TRAIL, luminescence panel (AID 651596). The conditions noted are these: NB7 neuroblastoma + caspase-8, without TRAIL, luminescence viability, without TRAIL, mean of runs, at 10 µM.
As for `Cc1cccc(-c2nc3cc(NC(=O)C4CCCO4)ccc3o2)c1` (stereo not given), the activity was 64.7%.

For the compound `COc1ccc(-c2cc3nc[nH]c(=O)c3s2)cc1`, the activity was 58.2%.

Regarding `Cc1ccc(Cl)cc1N1CCN(C(=O)c2noc(C)c2[N+](=O)[O-])CC1`, the activity came out at 97.1%.

In the case of `Cc1cc(NC(=O)c2ccc3c(c2)OCO3)no1`, the activity came to 48.3%.

As for `CCc1ccc(Nc2n[n+](-c3ccccc3)c(-c3ccc(N(CC)CC)cc3)s2)cc1`, the activity was found to be 41.2%.

For `CCn1cc(/C=C/C(=O)c2ccc(O)cc2)c(C)n1`, the activity turned out to be 57.5%.

As to `CCOc1cc(C(=O)O/N=C(\N)c2ccccn2)cc(OCC)c1OCC`, the activity was 78.5%.

In the case of `CNC[C@H](Cc1ccccc1)NC[C@@H](Cc1cccc2ccccc12)NCCc1ccc(C)cc1`, the activity was 99.1%.

Turning to `Cc1ccccc1C(=O)O/N=C(\N)Cc1cccs1`, the activity was determined as 96.6%.

As to `Nc1nc(Nc2ccc(Cl)cc2)nc2ccccc12`, the activity came to 83.5%.

With `CCOc1ccc(NC(=O)Nc2cccnc2)cc1`, the activity stood at 40.9%.

Consider `Cc1cc(NC(=O)c2ccc(S(=O)(=O)N3CCCC3)cc2)nc2c1c(=O)oc1ccccc12`, for which the activity was found to be 58.2%.

Consider `Cc1nc(=S)c2c([nH]1)-c1ccccc1CC21CCCCC1`, for which the activity stood at 76.4%.

On to `C#Cc1ccc(NC(=O)C2(C)CCN2C(=O)Cc2ccc(-c3ccccc3)cc2)cc1` (stereo not given), for which the activity was 68.4%.

For the compound `COc1ccc(OCC(=O)N/N=C(\C)c2cc3ccccc3o2)cc1`, the activity was found to be 70.2%.

Consider `Cc1ccc(C)c(NC(=S)NC(NC(=O)Cc2cccc3ccccc23)C(Cl)(Cl)Cl)c1` (stereo not given), for which the activity is 87.8%.

For the compound `CC(=O)n1cc(N(C(=O)CCl)c2ccccc2)c2ccccc21`, the activity was 99.8%.

Consider `Cc1ccc(Cn2ccsc2=NC(=O)CCl)cc1`, for which the activity is 99%.

For the compound `Cc1cccc(/C(N)=N/OC(=O)c2cccc3ccccc23)c1`, the activity is 71%.

In the case of `CCCCn1c(SCC(=O)Nc2nnc(CC)s2)nc2c1c(=O)n(C)c(=O)n2C`, the activity was 70.1%.

As for `CCOC(=O)C1=CCN(S(=O)(=O)c2ccccc2Cl)C1c1cccc(F)c1` (stereo not given), the activity is 11.8%.

For `CC(C)c1nnc(NC(=O)c2nc(S(=O)(=O)Cc3ccc(F)cc3)ncc2Cl)s1`, the activity worked out at 41.8%.

In the case of `CC1=NN(c2nc(N)nc(/C(C#N)=C/c3ccc([N+](=O)[O-])o3)n2)C(C)(C)C1`, the activity is 98.6%.

For the compound `C=CCN1C=CC(=C/C=C(/C#N)C(=O)OCC)C=C1`, the activity is 41.9%.

As for `CC1CCCN(c2ncnc3c2cnn3-c2ccccc2)C1` (stereo not given), the activity was 85.1%.

With `CN(C)c1ccc(C=Nc2ccccc2C(N)=O)cc1`, the activity turned out to be 86.5%.

For the compound `COc1ccc2c(=O)c(-c3nc(C)cs3)coc2c1`, the activity was found to be 71.6%.

Regarding `N#Cc1ccc(NC(=O)Nc2ccc(Cl)cc2)cc1`, the activity stood at 65.3%.

For the compound `O=C(CCl)N(c1ccccc1)c1c[nH]c2ccccc12`, the activity was 99%.

Turning to `O=C(Nc1ccc2nc(-c3ccco3)[nH]c2c1)c1cccs1`, the activity is 80.6%.

For `c1cncc(-c2nc3cc4ccccc4cc3[nH]2)c1`, the activity was 57.3%.

Turning to `CCc1n[n+](CC(=O)c2ccccc2)c(N)s1`, the activity was 35.9%.

`CCOC(=O)N1CCN(C(=O)c2ccc(Cn3c(=S)[nH]c4ccc(Br)cc4c3=O)cc2)CC1`: the activity stood at 58.9%.

With `O=C(/C=C/c1ccc(Cl)cc1Cl)N1CCc2ccccc21`, the activity amounted to 51.4%.

Turning to `Cc1ccc2nc(NC(=O)c3ccc(-c4nc5ccccc5s4)s3)sc2c1`, the activity came out at 17%.

Take `COc1cccc(CSc2nc3ccncc3[nH]2)c1`: the activity worked out at 88.4%.

For `O=C(NCc1cc(C(F)(F)F)ccc1Cl)c1cccc2c1C(=O)c1ccc(N3CCC(N4CCCCC4)CC3)cc1S2(=O)=O`, the activity came to 93.6%.

Turning to `CCOC(=O)C1=C(C)OC(=Cc2ccc(OC)cc2)C1=O`, the activity stood at 70%.

On to `CCc1ccc(C(=O)Nc2nnn(CC)n2)cc1`, for which the activity worked out at 75.5%.

Turning to `Nc1nc(CCl)nc(Nc2ccc3ccccc3c2)n1`, the activity is 97.8%.

Values taken from PubChem BioAssay.
